Inconclusive results are not listed. Active and inactive are the calls of the source. Unless noted, calls come from the whole dose curve; as a rule, active = well fitted curve in the direction sought with a large enough effect in the repeat runs; inconclusive = weak or mixed curves; inactive = no such curve, though single readings can be large; an effect the other way counts as inactive or inconclusive.
What was measured:
[1] = qHTS assay to identify aromatase inhibitors - cell viability counter screen (AID 743084);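 note: cells stimulated with testosterone during compound exposure; nearly all actives have a fitted effect of over 55% in size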
[2] = target: Aryl hydrocarbon receptor (Homo sapiens) (UniProt P35869); test: qHTS assay to identify small molecule that activate the aryl hydrocarbon receptor (AhR) signaling pathway (AID 743085);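 note: HG2L7.5c1 human HepG2 liver cells with stably integrated DRE-driven firefly reporter; series mostly up to about 70 µM; nearly all actives have a fitted effect of over 15% in size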
Procedure, shortened: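 Compounds were tested in HepG2 hepatocellular carcinoma cells harbouring a stably integrated luciferase gene under control of 20 DREs. Increased reporter signal after 24 h treatment at 37C was taken as AhR activation.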

[3] = qHTS assay to identify small molecule that activate the aryl hydrocarbon receptor (AhR) signaling pathway - cell viability counter screen (AID 743086);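 note: HepG2 liver cells carrying the AhR DRE luciferase reporter; series mostly up to about 70 µM; nearly all actives have a fitted effect of over 45% in size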
Procedure, shortened: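 Cytotoxicity counter screen: CellTiter-Fluor signal (30 min, 37 C) in 4000 HepG2 cells/well carrying the DRE-luciferase reporter, following 24 h compound exposure at 37 C.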

[4] = target: Peroxisome proliferator-activated receptor gamma (Homo sapiens) (UniProt P37231); test: qHTS assay to identify small molecule agonists of the peroxisome proliferator-activated receptor gamma (PPARg) signaling pathway (AID 743094; active = well fitted activation curve with a large enough effect in the signal ratio in the repeat runs, not every such curve was filed as active; the % refers to the signal ratio)
Procedure, shortened: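 GeneBLAzer PPARg UAS-bla HEK293H cells were plated, rested 5 h, then exposed to compounds for 17 h at 37C. Beta-lactamase activity was read by LiveBLAzer B/G FRET substrate fluorescence after 1 h at room temperature.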

[5] = target: Peroxisome proliferator-activated receptor gamma (Homo sapiens) (UniProt P37231); test: qHTS assay to identify small molecule antagonists of the peroxisome proliferator-activated receptor gamma (PPARg) signaling pathway (AID 743191; calls by dose curve; note: series mostly up to about 63 µM; nearly all actives have a fitted effect of over 30% in size)
Procedure, shortened: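 Beta-lactamase reporter under UAS control in HEK293H PPARg-bla cells; compound treatment 17 h at 37C. Read-out: fluorescence intensity after 1 h room-temperature incubation with LiveBLAzer B/G FRET substrate.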

[6] = qHTS assay to identify small molecule antagonists of the peroxisome proliferator-activated receptor gamma (PPARg) signaling pathway - cell viability counter screen (AID 743194); note: nearly all actives have a fitted effect of over 55% in size
Procedure, shortened: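 Viability was measured as CellTiter-Glo luminescence in GeneBLAzer PPARg UAS-bla HEK293H cells. These cells had been exposed 17 h at 37 C to compounds together with rosiglitazone at 50 nM final, with the beta-lactamase readout taken in the same wells.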

[7] = qHTS assay for small molecule agonists of the antioxidant response element (ARE) signaling pathway (AID 743202; active = well fitted activation curve with a large enough effect in the signal ratio in the repeat runs, not every such curve was filed as active; the % refers to the signal ratio)
Procedure, shortened: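 Quantitative high-throughput format in HepG2 cells bearing an integrated ARE-beta-lactamase reporter. Compound exposure lasted 16 h at 37 C, and fluorescence was read 2 h after adding LiveBLAzer B/G substrate at room temperature.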

[8] = qHTS assay for small molecule agonists of the antioxidant response element (ARE) signaling pathway - cell viability counter screen (AID 743203; calls by dose curve; note: nearly all actives have a fitted effect of over 55% in size)
Procedure, shortened: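 ARE-bla HepG2 cells were plated, rested 5 h at 37C/5% CO2, then exposed to compounds in DMSO for 16 h. Viability was read as CellTiter-Glo luminescence after 30 min at room temperature, in the same wells as the ARE screen.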

[9] = qHTS assay for small molecule activators of the heat shock response signaling pathway - cell viability counter screen (AID 743209); note: nearly all actives have a fitted effect of over 50% in size
Procedure, shortened: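 HSE-bla HeLa cells plated overnight, then exposed to Tox21 compounds (23 nL in DMSO) for 5 h at 37 C. After the bla reporter read, CellTiter-Glo was added in the same wells and luminescence read after 30 min at room temperature.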

[10] = qHTS assay for small molecule activators of the heat shock response signaling pathway (AID 743210; active = well fitted activation curve with a large enough effect in the signal ratio in the repeat runs, with a control signal flat, not every such curve was filed as active; the % refers to the signal ratio;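 note: HeLa cells with beta-lactamase reporter driven by heat shock elements; series mostly up to about 63 µM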)
Procedure, shortened: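 HeLa HSE-bla cells, overnight plating; cpd in DMSO 5 h, 37 C; LiveBLAzer B/G FRET substrate 2.5 h RT; fluorescence intensity read.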

[11] = qHTS assay to identify small molecule agonists of the peroxisome proliferator-activated receptor delta (PPARd) signaling pathway - cell viability counter screen (AID 743211); note: nearly all actives have a fitted effect of over 55% in size
Procedure, shortened: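 Counter screen for cytotoxicity run in parallel with the PPARd reporter screen. Beta-lactamase reporter HEK293H cells exposed to compounds 17 h; ATP-based CellTiter-Glo luminescence quantified viability.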

[12] = qHTS assay to identify small molecule antagonists of the peroxisome proliferator-activated receptor delta (PPARd) signaling pathway - cell viability counter screen (AID 743213); note: nearly all actives have a fitted effect of over 50% in size
Procedure, shortened: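 Cytotoxicity counter screen: CellTiter-Glo luminescence read 30 min after addition, in the same wells as the reporter assay. There, PPARd UAS-bla HEK293H cells (3000/well) were treated 17 h at 37 C with compound and 300 nM L165041.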

[13] = qHTS assay to identify small molecule antagonists of the farnesoid-X-receptor (FXR) signaling pathway - cell viability counter screen (AID 743221; active = well fitted cell-killing curve with a large enough effect in the repeat runs, not every such curve was filed as active; note: nearly all actives have a fitted effect of over 50% in size)
Procedure, shortened: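 Multiplexed counter screen: viability of FXR-bla HEK 293T cells under agonist stimulation by chenodeoxycholic acid (50 uM, final) and test compound for 16 h at 37 C, measured by CellTiter-Glo luminescence in the reporter wells.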

[14] = target: Vitamin D3 receptor (Homo sapiens) (UniProt P11473); test: qHTS assay to identify small molecule agonists of the vitamin D receptor (VDR) signaling pathway (AID 743222; calls by dose curve)
Procedure, shortened: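 VDR-bla cells plated 4 h at 37 C, then exposed to compounds for 16 h at 37 C. Beta-lactamase reporter activity measured by fluorescence after 2 h room-temperature loading with LiveBLAzer B/G FRET substrate.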

[15] = target: Vitamin D3 receptor (Homo sapiens) (UniProt P11473); test: qHTS assay to identify small molecule antagonists of the vitamin D receptor (VDR) signaling pathway (AID 743223; active = well fitted inhibition curve with a large enough effect in the signal ratio in the repeat runs, not every such curve was filed as active; the % refers to the signal ratio)
Procedure, shortened: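 Cells carrying a VDR-driven beta-lactamase reporter (VDR-bla) were co-treated with compound and 3 nM final 1alpha,25-dihydroxyvitamin D3 for 16 h at 37C; reporter activity was measured as FRET substrate fluorescence after 2 h at room temperature.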

[16] = target: Peroxisome proliferator-activated receptor delta (Homo sapiens) (UniProt Q03181); test: qHTS assay to identify small molecule agonists of the peroxisome proliferator-activated receptor delta (PPARd) signaling pathway (AID 743212; calls by dose curve)
Procedure, shortened: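 HEK293H PPARd-bla cells; 5 h preincubation 37 C/5% CO2; compound (DMSO) 37 C; LiveBLAzer B/G FRET substrate 2 h RT; fluorescence intensity.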

[17] = target: Peroxisome proliferator-activated receptor delta (Homo sapiens) (UniProt Q03181); test: qHTS assay to identify small molecule antagonists of the peroxisome proliferator-activated receptor delta (PPARd) signaling pathway (AID 743215; active = well fitted inhibition curve with a large enough effect in the signal ratio in the repeat runs, not every such curve was filed as active; the % refers to the signal ratio;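 note: cells stimulated with agonist L165041 at 300 nM final during compound exposure; series mostly up to about 62 µM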)
Procedure, shortened: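 PPARd-bla HEK293H cells (UAS-bla reporter) preincubated 5 h, then given compound plus 300 nM final L165041 agonist for 17 h at 37 C. Beta-lactamase activity read by LiveBLAzer B/G FRET substrate fluorescence after 2 h at room temperature.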

[18] = qHTS assay to identify small molecule agonists of the farnesoid-X-receptor (FXR) signaling pathway - cell viability counter screen (AID 743218); note: nearly all actives have a fitted effect of over 45% in size
Procedure, shortened: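 FXR-UAS-bla HEK 293T cells exposed to compounds for 16 h at 37C. Cytotoxicity read in the same wells by CellTiter-Glo luminescence after 30 min at room temperature, following the beta-lactamase FRET read.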

[19] = target: Bile acid receptor (Homo sapiens) (UniProt Q96RI1); test: qHTS assay to identify small molecule antagonists of the farnesoid-X-receptor (FXR) signaling pathway (AID 743217; active = well fitted inhibition curve with a large enough effect in the signal ratio in the repeat runs, not every such curve was filed as active; the % refers to the signal ratio)
Procedure, shortened: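 FXR-UAS-bla HEK 293T cells (beta-lactamase reporter) given compound plus chenodeoxycholic acid (50 uM final), 16 h at 37C. LiveBLAzer B/G FRET substrate added for 2 h at room temperature; fluorescence read.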

[20] = target: Bile acid receptor (Homo sapiens) (UniProt Q96RI1); test: qHTS assay to identify small molecule agonists of the farnesoid-X-receptor (FXR) signaling pathway (AID 743220; active = well fitted activation curve with a large enough effect in the signal ratio in the repeat runs, not every such curve was filed as active; the % refers to the signal ratio)
Procedure, shortened: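 Beta-lactamase reporter under UAS control in GeneBLAzer FXR HEK 293T cells (5000/well) measured with LiveBLAzer FRET substrate after 2 h at room temperature. Compound exposure lasted 16 h at 37C.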

Measured: Potency

Chain of Bile acid receptor (Homo sapiens) (Q96RI1 whole entry, looked up): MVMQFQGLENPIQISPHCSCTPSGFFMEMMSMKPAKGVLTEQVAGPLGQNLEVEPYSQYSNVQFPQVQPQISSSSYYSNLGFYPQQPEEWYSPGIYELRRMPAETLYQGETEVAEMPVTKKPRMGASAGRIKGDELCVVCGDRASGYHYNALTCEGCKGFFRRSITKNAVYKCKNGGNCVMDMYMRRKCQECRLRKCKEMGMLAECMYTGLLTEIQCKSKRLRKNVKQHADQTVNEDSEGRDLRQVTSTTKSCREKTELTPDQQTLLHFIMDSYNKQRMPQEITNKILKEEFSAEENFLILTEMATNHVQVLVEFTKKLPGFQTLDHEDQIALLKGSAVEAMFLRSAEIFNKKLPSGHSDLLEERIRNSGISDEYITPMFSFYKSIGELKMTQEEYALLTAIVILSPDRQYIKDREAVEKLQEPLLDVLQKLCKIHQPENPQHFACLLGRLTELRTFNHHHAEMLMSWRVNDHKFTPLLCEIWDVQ
Chain of Vitamin D3 receptor (Homo sapiens) (P11473 whole entry, looked up): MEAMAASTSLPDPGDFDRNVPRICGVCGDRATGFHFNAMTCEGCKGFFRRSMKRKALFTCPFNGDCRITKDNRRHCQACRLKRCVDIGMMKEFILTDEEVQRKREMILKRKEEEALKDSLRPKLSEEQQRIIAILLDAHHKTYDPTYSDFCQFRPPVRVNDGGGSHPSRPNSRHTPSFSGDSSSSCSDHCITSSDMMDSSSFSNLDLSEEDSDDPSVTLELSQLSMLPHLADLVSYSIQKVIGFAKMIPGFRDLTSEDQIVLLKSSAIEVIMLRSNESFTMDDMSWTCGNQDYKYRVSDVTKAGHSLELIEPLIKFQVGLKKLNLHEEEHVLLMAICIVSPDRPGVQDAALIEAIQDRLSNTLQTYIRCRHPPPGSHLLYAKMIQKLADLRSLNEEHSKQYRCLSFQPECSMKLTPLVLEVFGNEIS
Chain of Peroxisome proliferator-activated receptor delta (Homo sapiens) (Q03181 whole entry, looked up): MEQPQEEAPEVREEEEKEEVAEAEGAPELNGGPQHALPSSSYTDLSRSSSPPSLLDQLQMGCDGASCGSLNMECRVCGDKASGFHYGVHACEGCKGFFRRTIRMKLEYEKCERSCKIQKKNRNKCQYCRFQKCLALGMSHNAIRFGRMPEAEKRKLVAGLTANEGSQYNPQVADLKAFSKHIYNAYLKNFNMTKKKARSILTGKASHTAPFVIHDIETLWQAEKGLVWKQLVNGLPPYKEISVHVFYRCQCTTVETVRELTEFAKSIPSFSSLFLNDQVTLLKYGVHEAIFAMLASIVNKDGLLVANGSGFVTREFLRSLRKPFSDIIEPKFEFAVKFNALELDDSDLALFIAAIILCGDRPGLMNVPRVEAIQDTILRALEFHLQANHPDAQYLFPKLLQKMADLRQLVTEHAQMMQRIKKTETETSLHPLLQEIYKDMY
Chain of Peroxisome proliferator-activated receptor gamma (Homo sapiens) (P37231 whole entry, looked up): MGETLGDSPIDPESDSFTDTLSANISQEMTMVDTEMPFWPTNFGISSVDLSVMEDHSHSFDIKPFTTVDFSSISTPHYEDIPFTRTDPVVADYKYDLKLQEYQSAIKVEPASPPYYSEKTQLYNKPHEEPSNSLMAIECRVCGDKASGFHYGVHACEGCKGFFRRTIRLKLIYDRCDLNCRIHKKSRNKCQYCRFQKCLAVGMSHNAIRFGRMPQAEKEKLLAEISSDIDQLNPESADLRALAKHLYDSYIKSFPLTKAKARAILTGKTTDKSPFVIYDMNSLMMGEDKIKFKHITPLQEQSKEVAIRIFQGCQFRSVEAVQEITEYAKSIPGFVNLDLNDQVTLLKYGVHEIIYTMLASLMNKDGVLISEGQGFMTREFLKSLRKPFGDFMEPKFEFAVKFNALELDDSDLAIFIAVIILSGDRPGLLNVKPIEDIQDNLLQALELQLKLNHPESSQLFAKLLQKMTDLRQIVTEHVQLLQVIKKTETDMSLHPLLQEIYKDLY
Chain of Aryl hydrocarbon receptor (Homo sapiens) (P35869 whole entry, looked up): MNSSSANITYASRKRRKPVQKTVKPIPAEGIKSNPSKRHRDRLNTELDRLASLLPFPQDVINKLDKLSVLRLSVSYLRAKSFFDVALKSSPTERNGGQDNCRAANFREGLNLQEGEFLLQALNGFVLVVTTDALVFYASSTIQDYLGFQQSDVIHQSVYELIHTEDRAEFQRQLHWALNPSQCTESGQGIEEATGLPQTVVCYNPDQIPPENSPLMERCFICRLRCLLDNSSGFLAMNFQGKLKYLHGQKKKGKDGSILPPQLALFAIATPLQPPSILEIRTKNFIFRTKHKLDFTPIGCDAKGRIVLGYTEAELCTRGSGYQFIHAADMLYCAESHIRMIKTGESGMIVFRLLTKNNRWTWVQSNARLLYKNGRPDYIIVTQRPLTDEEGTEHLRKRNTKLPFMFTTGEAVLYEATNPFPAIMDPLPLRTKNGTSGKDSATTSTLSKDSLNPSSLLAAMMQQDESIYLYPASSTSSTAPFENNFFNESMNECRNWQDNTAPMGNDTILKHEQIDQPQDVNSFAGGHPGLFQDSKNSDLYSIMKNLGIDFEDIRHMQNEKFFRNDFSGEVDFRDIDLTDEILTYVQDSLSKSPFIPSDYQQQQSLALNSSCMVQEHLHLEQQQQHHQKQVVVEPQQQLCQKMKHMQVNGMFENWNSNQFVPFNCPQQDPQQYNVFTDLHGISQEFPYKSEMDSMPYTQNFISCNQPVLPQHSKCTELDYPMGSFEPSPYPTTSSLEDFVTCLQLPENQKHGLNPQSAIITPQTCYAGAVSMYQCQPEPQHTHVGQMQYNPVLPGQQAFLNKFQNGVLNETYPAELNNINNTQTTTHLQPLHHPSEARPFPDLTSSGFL

CNC[C@H](O)c1ccc(O)c(O)c1
not listed: [16] | [17] | [18] | [19] | [20]
inactive: all other assays above

C[C@]12C=CC(=O)C=C1CC[C@H]1[C@@H]3C[C@@H](O)[C@](O)(C(=O)CO)[C@@]3(C)C[C@H](O)[C@@]12F
not listed: [19] | [20]
inactive: all other assays above

CCc1cccc2c3c([nH]c12)C(CC)(CC(=O)O)OCC3 (centres undefined)
not listed: [16] | [17]
inactive: all other assays above

Cc1ccc2c(c1)C(=O)OC2=O
not listed: [19] | [20]
inactive: all other assays above

IC(I)I
not listed: [6] | [14] | [15]
inactive: all other assays above

FC(F)(F)C(Cl)Br (centres undefined)
not listed: [13] | [14] | [15] | [19] | [20]
inactive: all other assays above

Cc1ccc(C)c(O)c1
not listed: [6]
inactive: all other assays above

NCCS(=O)(=O)O
not listed: [13] | [16] | [17] | [19] | [20]
inactive: all other assays above

Cc1ccc(/C(=C\CN2CCCC2)c2ccccn2)cc1
not listed: [6] | [7] | [10] | [12] | [19] | [20]
inactive: all other assays above

CC1(C)O[C@@H]2C[C@H]3[C@@H]4C[C@H](F)C5=CC(=O)C=C[C@]5(C)[C@@]4(F)[C@@H](O)C[C@]3(C)[C@]2(C(=O)CO)O1
not listed: [6] | [14] | [17] | [19] | [20]
inactive: all other assays above

CC(=O)OC(C)C
not listed: [6] | [13]
inactive: all other assays above

CC(C)(Oc1ccc(Cl)cc1)C(=O)O
not listed: [19] | [20]
inactive: all other assays above

Cc1ccc(C(C)(C)C)cc1
not listed: [6] | [19] | [20]
inactive: all other assays above

CCCOCCO
not listed: [6] | [16] | [17]
inactive: all other assays above

c1ccc2c(c1)[nH]c1ccccc12
not listed: [14] | [15] | [19] | [20]
inactive: all other assays above

CCCCCCCCCCCCO
not listed: [13]
inactive: all other assays above
